# Source: the supplement of paper PMC4166925
# ± gives the standard deviation of the averaged measurements. Over roughly 33,000 sequences, “E-score (dimensionless, -0.5 to 0.5)” has its median near -0.046; the highest 2% begin near 0.36. This is one part of a sample in which the highest values are shown more often than they occur.
# Test system: T1, SpTbr T-box DNA-binding domain (GST fusion)
# T1 sequence: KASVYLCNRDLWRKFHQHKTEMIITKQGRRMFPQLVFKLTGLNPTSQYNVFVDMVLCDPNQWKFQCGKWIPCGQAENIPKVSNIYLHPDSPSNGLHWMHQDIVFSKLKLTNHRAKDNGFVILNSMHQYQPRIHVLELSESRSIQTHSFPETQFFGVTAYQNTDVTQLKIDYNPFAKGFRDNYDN
# Test: PBM E-score of 8-mer (E-score (dimensionless, -0.5 to 0.5)); Tbr is Tbrain of the sea star Patiria miniata (Pm) or the sea urchin Strongylocentrotus purpuratus (Sp); higher = stronger binding preference
# Details: the construct has about 5 more residues each side
# Method: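 Universal protein-binding microarray (Agilent AMADID 016060, 60-bp probes with a 35-bp variable region) incubated with 200 nM GST-fused Strongylocentrotus purpuratus Tbr T-box DNA-binding domain (residues 362-554) in PBS pH 7.5. Scored for every ungapped 8-mer (given with its reverse complement) as E-score (range -0.5 to 0.5; >0.45 counts as bound) and Z-score of median probe intensity. Two replicate arrays (datasets 1 and 2).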
# 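Note: protein at 200 nM in PBS on universal double-stranded arrays.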
row,Sequence,PBM E-score of 8-mer
1,CAATAGAC,-0.0363 ± 0.07
2,ACGCGCGG,0.229 ± 0.028
3,GCTAACAA,0.293 ± 0.03
4,AACCACGT,-0.161 ± 0.017
5,TACGACCA,-0.249 ± 0.12
6,CTACGCGA,0.0131 ± 0.01
7,ACCTTAGC,0.211 ± 0.014
8,GTTCACGA,0.275 ± 0.0011
9,AGCAACAG,-0.0121 ± 0.0042
10,ACGTCGAC,0.0807 ± 0.016
11,CATTGTCG,0.038 ± 0.0095
12,AAGGTTAG,-0.0571 ± 0.0011
13,CTTCGCCC,-0.0235 ± 0.028
14,GCGCGTCA,0.265 ± 0.028
15,CTCGCAGA,0.0495 ± 0.024
16,ATGTTGGG,-0.0592 ± 0.0084
17,ACACCACG,0.332 ± 0.018
18,ATGTGAGG,0.28 ± 0.041
19,CCGACCCG,-0.073 ± 0.13
20,CTTTGACA,0.174 ± 0.035
21,AACCTCAC,0.182 ± 0.034
22,AGGTTTGC,-0.0997 ± 0.11
23,GCTGCGAC,0.137 ± 0.059
24,CGAACAGA,0.0582 ± 0.028
25,AACACCGC,0.299 ± 0.018
26,CAGTGCGC,0.00847 ± 0.051

row,Sequence,PBM E-score of 8-mer
1,TGACGTAA,-0.098 ± 0.019
2,AGTTCACG,0.338 ± 0.049
3,CTCGCATC,0.129 ± 0.052
4,TCCTATCA,-0.0124 ± 0.0011
5,AAGTGTAG,0.144 ± 0.0052
6,CAACACTA,0.264 ± 0.025
7,CAAGGTGA,0.392 ± 0.0089
8,CTCTGGGC,-0.112 ± 0.012
9,CCTGTCAA,0.328 ± 0.025
10,AGTGAGGA,0.246 ± 0.028
11,TTGTCAAA,0.0897 ± 0.09
12,CCTATTCG,-0.116 ± 0.11
13,ATCGCGTA,0.13 ± 0.024
14,ACTCGCAC,0.394 ± 0.035
15,ACCACCTA,0.109 ± 0.065
16,ACTGGTAC,-0.0857 ± 0.01
17,CACACTTA,0.447 ± 0.0064
18,ACTTCACA,0.357 ± 0.02
19,CTGTGGTC,-0.0438 ± 0.0053
20,ACAACACC,0.424 ± 0.011
21,ATAGCACG,0.34 ± 0.0094
22,CAGCATGA,-0.154 ± 0.015
23,CACTAGCG,0.139 ± 0.072
24,GTGGAAAA,0.125 ± 0.036
25,AGCGAAGA,0.106 ± 0.019
26,CATATCTA,-0.24 ± 0.025

row,Sequence,PBM E-score of 8-mer
1,TCAACCCA,-0.174 ± 0.026
2,TGTGAAAA,0.394 ± 0.048
3,ATGGGCCG,-0.31 ± 0.017
4,ATTAAGAA,-0.254 ± 0.043
5,CCTCACAA,0.233 ± 0.0063
6,AGGTGAAC,0.164 ± 0.025
7,GCGCGAAA,0.4374 ± 0.0039
8,CCGTGAAC,0.353 ± 0.0099
9,AAATAGCG,0.169 ± 0.013
10,ATGTTTTG,0.00867 ± 0.052
11,CTCTCACC,0.38 ± 0.021
12,AAGGTGAT,0.384 ± 0.023
13,ACCGTCTA,-0.0953 ± 0.012
14,GTGTCGCA,0.367 ± 0.021
15,GGTACTAC,-0.3 ± 0.033
16,CACTCTCA,0.317 ± 0.00081
17,ACGTGAGA,0.3312 ± 0.0033
18,CTACCGTC,-0.191 ± 0.04
19,GCGAGAAA,0.342 ± 0.0013
20,GTGTTAAA,0.395 ± 0.026
21,CACCTACC,0.394 ± 0.01
22,CGTAAGTA,0.169 ± 0.0079
23,ACGTGTTA,0.431 ± 0.015
24,AGCGTCAA,0.317 ± 0.0075
25,GATTTTGA,-0.0555 ± 0.0057
26,CTCTCAGA,-0.187 ± 0.0034

row,Sequence,PBM E-score of 8-mer
1,ATCAAGAA,-0.219 ± 0.094
2,ATGCGCTC,-0.175 ± 0.02
3,CTTCACAC,0.4852 ± 0.00088
4,GAATTGAA,-0.177 ± 0.099
5,ACAAGGTG,0.425 ± 0.0045
6,CCCCCATC,-0.0563 ± 0.053
7,CAGCTTGG,-0.00698 ± 0.044
8,CGCAACAC,0.306 ± 0.024
9,ACCTGTAC,-0.148 ± 0.024
10,CATTCGCC,-0.147 ± 0.039
11,CGGTGAGA,0.257 ± 0.012
12,GCCTAAGA,-0.128 ± 0.039
13,AACACACT,0.211 ± 0.022
14,ATGCACGC,-0.0415 ± 0.12
15,ACACTGTA,0.172 ± 0.036
16,GCCTTCGC,0.296 ± 0.0037
17,GCTGTTCC,-0.0355 ± 0.05
18,AAGCGAGG,0.115 ± 0.03
19,AAACAGAT,-0.136 ± 0.01
20,CCGCCACA,0.157 ± 0.021
21,CACCTCAG,0.376 ± 0.0075
22,CCAGCGCG,0.0431 ± 0.073
23,AGGGAGCC,-0.14 ± 0.027
24,GTGTGTGA,0.4221 ± 0.003
25,ACCACCCT,0.0155 ± 0.074
26,GATGTCCA,-0.22 ± 0.056

row,Sequence,PBM E-score of 8-mer
1,AATGTCAG,0.0267 ± 0.006
2,AACTCTGA,-0.0644 ± 8.5e-05
3,GTGACACA,0.403 ± 0.0044
4,CCGGCCAA,-0.208 ± 0.042
5,AGCGTGAT,0.28 ± 0.022
6,GGCAACAA,0.13 ± 0.019
7,ACCACACT,0.328 ± 0.0063
8,AGATCTCA,0.098 ± 0.054
9,GGTGTCGA,0.453 ± 0.015
10,CGTGTTAG,0.332 ± 0.015
11,AAAGGTGG,0.0801 ± 0.026
12,ACTTGCGA,0.388 ± 0.021
13,GTCATAAA,-0.00255 ± 0.054
14,AGAGGTTC,-0.172 ± 0.065
15,ACCGACAC,0.373 ± 0.0082
16,CATCGACA,0.222 ± 0.013
17,TCTCACCA,0.372 ± 0.011
18,CGTTGACC,0.0141 ± 0.0079
19,ACGCACCA,0.0513 ± 0.0069
20,GCTTGCTA,-0.156 ± 0.02
21,AGGCGTTA,0.434 ± 0.018
22,ATCACAGG,0.227 ± 0.05
23,ATTCACGC,0.424 ± 0.0061
24,ACGCAAGC,-0.101 ± 0.061
25,CCTAGGCC,-0.0372 ± 0.013
26,GCCTGCAA,-0.0777 ± 0.016

row,Sequence,PBM E-score of 8-mer
1,ACTCTTCT,-0.224 ± 0.0037
2,CACACTCG,0.426 ± 0.019
3,GGTGATAC,0.221 ± 0.028
4,ATCCAATG,-0.108 ± 0.019
5,AGTACCGG,-0.341 ± 0.03
6,AAAGGTGT,0.469 ± 0.0063
7,CGCCAGCC,0.0479 ± 0.008
8,CAACCCAG,-0.2068 ± 0.00038
9,AGCACCTG,0.398 ± 0.0042
10,GATGCAAA,0.0247 ± 0.033
11,CCTTACAC,0.3668 ± 0.0022
12,ACACCTCA,0.4607 ± 0.0039
13,CCGCTAAC,0.16 ± 0.031
14,TAAGGCTA,-0.149 ± 0.077
15,CTGGGGAA,0.00742 ± 0.052
16,ACACCCTG,0.415 ± 0.024
17,AGCGAACC,0.0666 ± 0.08
18,ACGGCGTG,0.232 ± 0.0069
19,GCGAGATA,0.105 ± 0.0039
20,GCTTCGCA,0.358 ± 0.017
21,CGAGGTTA,0.0218 ± 0.011
22,TCCAATAA,-0.0798 ± 0.025
23,AGTGGAGA,-0.0675 ± 0.13
24,AATCTCTA,-0.14 ± 0.0019
25,AAGCTTAG,-0.108 ± 0.11
26,CTCCTCAG,-0.0357 ± 0.025

row,Sequence,PBM E-score of 8-mer
1,GTAGCGCA,-0.148 ± 0.091
2,CACACGTA,0.356 ± 0.0042
3,GGGTGACC,-0.0352 ± 0.046
4,CACTCGGC,0.143 ± 0.021
5,GTGTTAGA,0.384 ± 0.0066
6,CGTAGTGC,-0.0779 ± 0.017
7,CGGGGCTA,-0.315 ± 0.0072
8,GTGCTCTA,-0.178 ± 0.029
9,TAACACCA,0.43 ± 0.011
10,CAGCCGGA,0.05 ± 0.018
11,CTACTTGA,0.0916 ± 0.062
12,CACCCCTA,0.212 ± 0.022
13,AGCAACCA,-0.0779 ± 0.012
14,GCATGCTA,0.00793 ± 0.094
15,AGCGTCCC,-0.148 ± 0.0096
16,ATCCAGAG,-0.25 ± 0.021
17,AAGTTAAA,0.0719 ± 0.053
18,CGGTGACG,0.233 ± 0.02
19,ACGTCACG,0.217 ± 0.057
20,GCTGATCA,0.179 ± 0.059
21,CGTATGCC,-0.271 ± 0.057
